Test results reported in PubChem BioAssay (NCATS).
Inconclusive results are not listed. Activity calls are given as the source filed them. Unless noted, the call rests on the fitted dose curve; in most records, active means well fitted curve in the direction sought with a large enough effect; inconclusive means small, poorly fitted or top-dose-only effect, or another doubt; inactive means no such curve, though single readings can be large; an effect the other way counts as inactive or inconclusive.

Assays:
[1] = molecular target: Peroxisome proliferator-activated receptor alpha (Homo sapiens) (UniProt Q07869); assay: qHTS assay for small molecule agonists of the peroxisome proliferator-activated receptor alpha (PPARalpha) signaling pathway (AID 651778); conditions: PathHunter PPARalpha complementation, chemiluminescence, 6 h; active compounds read high; further: % of control where 0% means no effect
Outline: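 Cells plated at 2,000/well and held overnight at 37 C, 5% CO2, then compound added by pin tool for 6 hr; after PathHunter detection reagent and 60 min at room temperature, chemiluminescence from enzyme complementation was read.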

[2] = qHTS assay for small molecule agonists of the antioxidant response element (ARE) signaling pathway measured by Nrf2-dependant transcriptional activity (AID 720636; active means well fitted curve in the direction sought with a large enough effect in the repeat runs; an effect the other way counts as inactive or inconclusive;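 further: HepG2 cells with an ARE-driven luciferase reporter; % of control where 0% means no effect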); conditions: ARE-luc HepG2, Nrf2 luciferase reporter, 16 h; series mostly up to 92.4 µM
Outline: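 ONE-Glo luminescence, read 30 min after reagent addition at room temperature, reflected ARE reporter activity in HepG2 cells that had been incubated with compound for 16 hr at 37 C in 1% dialyzed FBS.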

[3] = molecular target: Arylsulfatase A (Homo sapiens) (UniProt P15289); assay: qHTS screen for enhancers of Arylsulfatase A (ASA1): LOPAC Validation Assay (AID 720538); conditions: ASA enzyme activity, LOPAC qHTS enhancer assay; series mostly up to 57.5 µM
Outline: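 SV40-transformed fibroblasts from an MLD patient (ASA-I179S) were treated with compound for 48 h at 37 C. They were then lysed with 0.5 mM pNCS substrate (final) for 14 h at room temperature and stopped with NaOH; signal read by fluorescence (Ex 525/Em 598 nm), with increase denoting enhanced activity.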

[4] = qHTS for compounds that reverse cellular toxicity of Amyloid beta (A-beta) peptide in yeast: LOPAC Validation Assay (AID 720559); conditions: yeast expressing A-beta; series mostly up to 46.1 µM;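 further: plate controls were DMSO for no effect and equimolar ferric chloride plus clioquinol rescue for full effect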
Outline: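 Yeast expressing toxic A-beta grown with pinned compounds at 30 C for 48 hr. Growth measured as absorbance at 600 nm; data normalized to DMSO and to an equimolar FeCl3/clioquinol mixture as positive control.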

[5] = qHTS for Activators of Parkin Expression: LOPAC Validation Assay (NLuc Reporter) (AID 720572;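 further: 0% = DMSO and 100% = positive control compound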); conditions: Parkin promoter NanoLuc reporter cells, luminescence; series mostly up to 46.1 µM
Outline: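 Cells harboring the Parkin-promoter coincidence reporter were treated for 24 h at seven concentrations. NLuc output was measured sequentially after the FLuc channel and scaled between DMSO and positive control values.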

[6] = qHTS for Activators of Parkin Expression: LOPAC Validation Assay (FLuc Reporter) (AID 720573;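 further: 0% = DMSO and 100% = positive control compounds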); conditions: Cell line, PRKN promoter firefly luciferase reporter, vehicle wells = 0, positive control = 100%; series mostly up to 46.1 µM
Outline: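 Neuronal cell line stably expressing FLuc/NLuc coincidence reporter under the Parkin promoter, 1,500 cells/well, dosed 24 h after seeding in 7-point series for 24 h at 37 C. FLuc luminescence read; normalized to DMSO and positive control (100%).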

[7] = qHTS assay for environmental chemicals that activate the Aryl hydrocarbon Receptor (AhR) signaling pathway (AID 651777); conditions: 1A2-DRE human hepatoma cells, luciferase, 24 h; activation: active compounds read high; further: % of control where 0% means no effect; nearly all actives have a fitted effect of over 15% in size
Outline: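 Following a 24 hr incubation with test chemicals at 37 C and 5% CO2, 1A2-DRE human hepatoma cells received One-Glo reagent; after 30 min at room temperature, luciferase output reflected CYP1A2 induction via AhR.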

Sequence of Arylsulfatase A (Homo sapiens) (P15289 whole entry, looked up): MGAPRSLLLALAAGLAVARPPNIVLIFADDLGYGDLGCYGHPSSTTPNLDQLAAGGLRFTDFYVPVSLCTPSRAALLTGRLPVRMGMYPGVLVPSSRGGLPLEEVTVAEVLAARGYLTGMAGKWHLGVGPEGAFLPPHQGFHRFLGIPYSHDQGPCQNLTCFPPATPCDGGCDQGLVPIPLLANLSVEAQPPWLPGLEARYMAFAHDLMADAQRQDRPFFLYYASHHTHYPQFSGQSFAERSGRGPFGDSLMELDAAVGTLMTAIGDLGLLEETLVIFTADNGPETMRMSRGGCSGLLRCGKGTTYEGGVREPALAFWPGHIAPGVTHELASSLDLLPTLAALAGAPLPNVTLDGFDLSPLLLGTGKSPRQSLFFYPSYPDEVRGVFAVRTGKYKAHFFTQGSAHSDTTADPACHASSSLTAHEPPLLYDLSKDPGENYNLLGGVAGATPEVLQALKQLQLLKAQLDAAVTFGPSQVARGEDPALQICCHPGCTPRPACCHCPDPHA
Sequence of Peroxisome proliferator-activated receptor alpha (Homo sapiens) (Q07869 whole entry, looked up): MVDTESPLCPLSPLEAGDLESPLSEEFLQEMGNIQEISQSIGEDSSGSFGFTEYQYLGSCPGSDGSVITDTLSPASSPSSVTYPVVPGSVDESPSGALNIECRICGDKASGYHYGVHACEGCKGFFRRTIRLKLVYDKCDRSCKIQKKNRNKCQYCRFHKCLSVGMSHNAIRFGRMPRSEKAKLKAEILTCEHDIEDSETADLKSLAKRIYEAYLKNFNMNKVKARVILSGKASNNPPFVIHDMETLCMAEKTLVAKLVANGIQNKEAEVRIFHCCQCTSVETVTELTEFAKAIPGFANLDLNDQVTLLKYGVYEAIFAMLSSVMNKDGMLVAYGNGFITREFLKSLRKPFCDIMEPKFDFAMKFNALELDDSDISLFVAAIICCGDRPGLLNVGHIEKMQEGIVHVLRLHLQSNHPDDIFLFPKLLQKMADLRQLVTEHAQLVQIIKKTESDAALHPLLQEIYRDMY

O=C(NCNC(=O)NC1C(=O)NC(=O)N1CO)NC1C(=O)NC(=O)N1CO (configuration not stated)
inactive: max response [1] -1.19% | Potency [2]

C[N+]1(C)CCc2cc3c(cc2[C@H]1[C@@H]1OC(=O)c2c1ccc1c2OCO1)OCO3
inactive: Potency [3] | outcome [4] | Potency [5] | outcome [6]

COc1ccc2c(c1)[C@@]13CCCC[C@H]1[C@@H](C2)NCC3
inactive: Potency [3] | outcome [4] | Potency [5] | outcome [6]

NCCCP(=O)(O)O
inactive: Potency [3] | outcome [4] | Potency [5] | outcome [6]

CCCSP(=O)(OCC)SCCC
inactive: activation [7] -2.38% | max response [1] 0.388% | Potency [2]

CC1OC1P(=O)(O)O (configuration not stated)
inactive: Potency [3]

CC(C)NP(=O)(NC(C)C)OP(=O)(NC(C)C)NC(C)C
inactive: Potency [3] | outcome [4] | Potency [5] | outcome [6]

CC12NC(Cc3ccccc31)c1ccccc12 (configuration not stated)
inactive: Potency [3]

NC(N)=NOCC[C@H](N)C(=O)O
inactive: Potency [3] | outcome [4] | Potency [5] | outcome [6]

c1ccc2c(c1)[I+]c1ccccc1-2
inactive: Potency [3] | outcome [4] | Potency [5] | outcome [6]

c1ccc2cc(CC3=NCCN3)ccc2c1
inactive: Potency [3] | outcome [4] | Potency [5] | outcome [6]

CCCN(CCC)C1Cc2cc(OC)c(OC)cc2C1
inactive: Potency [3] | outcome [4] | Potency [5] | outcome [6]

Cc1[nH]c2ccc(O)cc2c1CCN
inactive: Potency [3] | outcome [4] | Potency [5] | outcome [6]

NCCc1ccc(S(=O)(=O)F)cc1
inactive: Potency [3] | outcome [4] | Potency [5] | outcome [6]

OC1CCCCC1N1CCC(c2ccccc2)CC1 (configuration not stated)
inactive: Potency [3] | outcome [4] | Potency [5] | outcome [6]

CCCN1CC[C@@H]2c3cc(O)ccc3CC[C@@H]21
inactive: Potency [3] | outcome [4] | Potency [5] | outcome [6]

O=c1c2ccccc2[se]n1-c1ccccc1
inactive: Potency [3] | outcome [4] | Potency [5] | outcome [6]

Cc1c2ccncc2c(C)c2c1[nH]c1ccccc12
inactive: Potency [3] | outcome [4] | Potency [5] | outcome [6]

NC(=O)c1ccc(OCC(O)CN2CC=C(c3ccc(F)cc3)CC2)cc1 (configuration not stated)
inactive: Potency [3] | outcome [4] | Potency [5] | outcome [6]

CC(C)(O)[C@@H]1C2OC(=O)[C@@H]1[C@]1(O)C[C@H]3O[C@]34C(=O)O[C@H]2[C@]14C (tested in a mixture with another compound)
inactive: Potency [3] | outcome [4] | Potency [5] | outcome [6]

C[C@@H]1[C@@H]2Cc3ccc(O)cc3[C@@]1(C)CCN2CC1CC1
inactive: Potency [3] | outcome [4] | Potency [5] | outcome [6]

COc1ccc2[nH]c3c(c2c1)CCNC3
inactive: Potency [3] | outcome [4] | Potency [5] | outcome [6]

CC(C)(C)c1cc(C=C(C#N)C#N)cc(C(C)(C)C)c1O
inactive: Potency [3] | outcome [4] | Potency [5] | outcome [6]

NC(=O)COc1c(F)cc(SCCNS(=O)(=O)c2ccccc2)cc1F
inactive: Potency [3] | outcome [4] | Potency [5] | outcome [6]

CCCN(CCC)C1CCc2cccc(O)c2C1 (configuration not stated)
inactive: Potency [3] | outcome [4] | Potency [5] | outcome [6]

C=CCN1CC[C@]23c4c5ccc(O)c4O[C@H]2/C(=N/NC(=O)c2ccccc2)CC[C@@]3(O)[C@H]1C5
inactive: Potency [3] | outcome [4] | Potency [5] | outcome [6]

CP(=O)(O)C1=CCNCC1
inactive: Potency [3] | outcome [4] | Potency [5] | outcome [6]

Oc1ccc2c3c1O[C@H]1c4oc5ccccc5c4C[C@@]4(O)C(C2)N(CC2CC2)CCC314 (some centres not stated)
inactive: Potency [3] | outcome [4] | Potency [5] | outcome [6]

CCCCCCCCCCCCCC(=O)O[C@@H]1[C@@H](C)[C@@]2(O)[C@@H](C=C(CO)C[C@@]3(O)C(=O)C(C)=C[C@@H]23)C2C(C)(C)[C@@]21OC(C)=O (some centres not stated)
inactive: Potency [3] | outcome [4] | Potency [5] | outcome [6]

CO[C@H]1CC=C2CCN3CCC4=C(CC(=O)OC4)[C@]23C1
inactive: Potency [3] | outcome [4] | Potency [5] | outcome [6]

C#CCN[C@H](C)Cc1ccccc1
inactive: Potency [3] | outcome [4] | Potency [5] | outcome [6]

COc1cc(CC(C)N)c(OC)cc1I (configuration not stated)
inactive: Potency [3] | outcome [4] | Potency [5] | outcome [6]

C[C@@H]1O[C@H](C[N+](C)(C)C)CS1
inactive: Potency [3] | outcome [4] | Potency [5] | outcome [6]

CCN1C[C@@]2(COC)C3[C@@H](OC)C4[C@@H]1C3([C@@H]1C[C@]3(O)[C@H](OC(=O)c5ccccc5)[C@@H]1[C@]4(OC(C)=O)[C@@H](O)[C@@H]3OC)[C@H](OC)C[C@H]2O
inactive: Potency [3] | outcome [4] | Potency [5] | outcome [6]

C[C@H](N)CN1CCc2ccc(Br)cc21
inactive: Potency [3] | outcome [4] | Potency [5] | outcome [6]

N[C@@H](CCl)C(=O)O
inactive: Potency [3] | outcome [4] | Potency [5] | outcome [6]

CN(C(=O)Cc1ccc(Cl)c(Cl)c1)C(CN1CCCC1)c1cccc(OCC(=O)O)c1 (configuration not stated)
inactive: Potency [3] | outcome [4] | Potency [5] | outcome [6]

CC(Cc1ccc(OCC(=O)O)cc1)NCC(O)c1cccc(Cl)c1 (configuration not stated)
inactive: Potency [3] | outcome [4] | Potency [5] | outcome [6]

Ic1ccccc1CNC1C2CCN(CC2)C1C(c1ccccc1)c1ccccc1 (configuration not stated)
inactive: Potency [3] | outcome [4] | Potency [5] | outcome [6]

C[N+](C)(C)CC#CCN1CCCC1=O
inactive: Potency [3] | outcome [4] | Potency [5] | outcome [6]

CCS(=O)(=O)Nc1cccc(C(=C2CCCCC2)c2cnc[nH]2)c1
inactive: Potency [3] | outcome [4] | Potency [5] | outcome [6]

CCCC[N+]1(C)C2CC(OC(=O)[C@H](CO)c3ccccc3)CC1C1OC12 (some centres not stated)
inactive: Potency [3] | outcome [4] | Potency [5] | outcome [6]

C=CCN(C1=NCCN1)c1c(Cl)cccc1Cl
inactive: Potency [3] | outcome [4] | Potency [5] | outcome [6]

N#C/C(=C/c1ccc(O)c(O)c1)C(N)=S
inactive: Potency [3] | outcome [4] | outcome [6]

C=CCN1CC[C@]23c4c5ccc(O)c4O[C@@H]2/C(=N/N=C2\CC[C@@]4(O)C6Cc7ccc(O)c8c7[C@@]4(CCN6CC=C)[C@@H]2O8)CC[C@@]3(O)C1C5
inactive: Potency [3] | outcome [4] | Potency [5] | outcome [6]

C[C@]12Cc3cn4c(nc3C=C1CCC1C2CC[C@@]2(C)[C@H]1CC[C@@]2(O)C#N)nc1ccccc14 (some centres not stated)
inactive: Potency [3] | outcome [4] | outcome [6]

COc1ccc(CNC(=O)/C=C/c2ccc3[nH]cc(CCN(C)C)c3c2)cc1
inactive: Potency [3] | outcome [4] | outcome [6]

C[N+]1(C)CCOC(O)(c2ccc(-c3ccc(C4(O)C[N+](C)(C)CCO4)cc3)cc2)C1 (configuration not stated)
inactive: Potency [3] | outcome [4] | outcome [6]

NC(=O)CI
inactive: Potency [3] | outcome [4] | outcome [6]

C[C@H](N)Cc1cccc(C(F)(F)F)c1
inactive: Potency [3] | outcome [4] | outcome [6]

CN1CCc2cccc(Cl)c2CC1
inactive: Potency [3] | outcome [4] | outcome [6]

COc1ccc2[nH]cc(CCN)c2c1
inactive: Potency [3] | outcome [4] | outcome [6]

Cc1o[nH]c(=O)c1CC(N)C(=O)O (configuration not stated)
inactive: Potency [3] | outcome [4] | Potency [5] | outcome [6]

CNc1ccc2oc(C[C@H]3O[C@@]4(CC[C@H]3C)O[C@H]([C@H](C)C(=O)c3ccc[nH]3)[C@H](C)C[C@H]4C)nc2c1C(=O)O
inactive: Potency [3] | outcome [4] | outcome [6]

C[Se]C[C@H](N)C(=O)O
inactive: Potency [3] | outcome [4] | outcome [6]

Cc1sc2ccccc2c1CC1=NCCN1
inactive: Potency [3] | outcome [4] | outcome [6]

COC(=O)N1CCN(C(=O)Cc2ccc(Cl)c(Cl)c2)C(CN2CCCC2)C1 (configuration not stated)
inactive: Potency [3] | outcome [4] | Potency [5] | outcome [6]

O=S1(=O)N(CCN2CC=C(c3c[nH]c4cc(F)ccc34)CC2)c2cccc3c2N1CCC3
inactive: Potency [3] | outcome [4] | outcome [6]

CN1C2CCC1CC(OC(c1ccccc1)c1ccccc1N)C2 (configuration not stated)
inactive: Potency [3] | outcome [4] | Potency [5] | outcome [6]

CCN(CCCl)Cc1ccccc1Br
inactive: Potency [3] | outcome [4] | outcome [6]

CN1CC[C@@]2(C)c3cc(OC(=O)Nc4ccccc4)ccc3N(C)[C@@H]12
inactive: Potency [3] | outcome [4] | Potency [5] | outcome [6]
